KB-3-1 tox: qHTS assay for MDR1-selective chemotherapeutics: Primary screen using the parental adenocarcinoma cell KB-3-1; KB-3-1 viability, CellTiter-Glo ATP luminescence, 72 h; Potency, µM (highest dose often 46.1 µM), usual class: cytotoxic; 400,000 tested, 1.4% active; note: % is set by controls: 0 for no effect and ±100 for the full control effect; nearly all actives have a fitted effect of over 60% in size
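KB-3-1 parental drug-naive adenocarcinoma cells in DMEM/10% FBS, incubated 72 h at 37 C with pin-transferred compounds across a concentration series. Viability by CellTiter-Glo luminescence; concentration-response curves fitted after normalization.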
KB-V1 cytotox: qHTS assay for MDR1-selective chemotherapeutics: Primary screen using the drug-selected MDR subline cells KB-V1; KB-V1 MDR cells viability, CellTiter-Glo, 72 h; Potency, µM (top dose mostly 46.1 µM), most hits filed as cytotoxic; 400,000 tested, 3.4% active; AID 1347076, 2019; note: % is set by controls: 0 for no effect and ±100 for the full control effect; nearly all actives have a fitted effect of over 60% in size
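Compound-treated KB-V1 multidrug-resistant cells, 72 h, 37 degrees C; viability by CellTiter-Glo. Fitted qHTS curves give the values.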
MCF10A rerep: A quantitative high throughput screen for small molecules that induce DNA re-replication in MCF 10a normal breast cells; MCF 10A DNA re-replication, Hoechst nuclear intensity, 48 h; Potency, µM (series often up to 46.1 µM), inactives show top-dose activity, positive = re-replication, most hits filed as activators; 350,000 tested, 2.9% active; note: % of control where 0% means no effect; nearly all actives have a fitted effect of over 50% in size
SW480 rereplic: A quantitative high throughput screen for small molecules that induce DNA re-replication in SW480 colon adenocarcinoma cells | SW480 DNA re-replication, Hoechst DNA content imaging, 48 h | Potency, µM (highest dose often 46.1 µM), for inactives: at the top dose re-replication activation, actives largely listed as activators | 340,000 tested, 1.8% active | AID 624297, 2012; note: % of control where 0% means no effect; nearly all actives have a fitted effect of over 55% in size
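Image-based read-out: total Hoechst fluorescence of nuclei (405 nm excitation, 500-530 nm emission), with hits raising the fraction of high-intensity nuclei. SW480 colon cells incubated 48 hr with compounds at 37 C.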
HT1080 IDH1KD tx: qHTS for induction of synthetic lethality in tumor cells producing 2HG: qHTS for the HT-1080-IDH1KD cell line. HT-1080 IDH1 knockdown viability, ATP luminescence, 48 h. AID 686971, 2013. Potency, µM (titrated, usually from 46.1 µM), for the others: at the highest dose activity, negative = toxicity, most hits filed as cytotoxic. 360,000 tested, 2% active;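 note: 0% = DMSO wells and -100% = cell-free medium wells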
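Viability of IDH1-knockdown HT-1080 fibrosarcoma cells was assessed by CellTiter-Glo after 48 h at 37 °C with titrated compound; concentration-effect curves were classified by fit quality and response size.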
HT1080-NT tox: qHTS for induction of synthetic lethality in tumor cells producing 2HG: qHTS for the HT-1080-NT fibrosarcoma cell line. HT-1080-NT fibrosarcoma viability, CellTiter-Glo ATP luminescence, 48 h. Potency, µM (series often up to 46.1 µM), without a hit: at the highest dose activity, negative = less viability, hits mostly cytotoxic. 360,000 tested, 1.6% active;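 note: NT is the 2HG producing partner of a matched IDH1 knockdown line; 0% = DMSO-treated cells and -100% = media-only wells without cells; nearly all actives have a fitted effect of over 55% in size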
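Read-out is CellTiter-Glo luminescence after 10 minutes at room temperature, following 48 hours' compound treatment of HT-1080-NT cells (750 cells/well, RPMI, 5% FBS, 37 degrees C).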
* = called active by the depositor; i = inactive; ? = inconclusive; . = not tested or not shown. In the library only some 7.9% were active in any assay of this set; here they are far more common. Calls come from the whole dose curve; as a rule, active = well fitted curve in the direction sought with a large enough effect; inconclusive = small, poorly fitted or top-dose-only effect, or another doubt; inactive = no such curve, though single readings can be large; an effect the other way counts as inactive or inconclusive. Potency is the fitted concentration of half-maximal effect.

SMILES	KB-3-1 tox	KB-V1 cytotox	MCF10A rerep	SW480 rereplic	HT1080 IDH1KD tx	HT1080-NT tox
COc1ccc(C)cc1NC(=O)Cn1cc(S(=O)(=O)Cc2ccccc2Cl)c2ccccc21	?	i	.	.	.	.
CCOc1ccc(NC(=O)N(C2CCCC2)C2CCN(C(C)=O)CC2)cc1	i	i	-6%	-17%	1%	-5%
CCOC(=O)C(CS)NCCN[C@@H](CS)C(=O)OCC (some centres not stated)	.	.	0%	1%	.	.
COc1ccc(-c2cc(-c3nnc(COC(=O)CC4CCCC4)o3)c3ccccc3n2)cc1OC	i	i	15µM*	?	8%	0%
CC(=O)NC(Cc1ccc(Cl)cc1)C(=O)NCC(N)C(=O)c1ccccc1 (configuration not stated)	.	.	.	.	10%	9%
COC(=O)c1ccc(C(NC(=O)OCc2ccccc2)/C(F)=C/[C@@H](C)C(=O)NCc2ccc(-c3ccccc3)cc2)cc1 (some centres not stated)	i	i	?	0%	9%	-9%
COc1ccc(-c2oc3ncn4nc(COc5ccccc5C)nc4c3c2-c2ccc(OC)cc2)cc1	i	i	.	.	.	.
CN(C)C(CNC(=O)c1cccc(S(=O)(=O)N2CC3(C)CC2CC(C)(C)C3)c1)c1ccco1 (configuration not stated)	i	i	1%	0%	3%	-1%
Cc1ccc(N(CC(O)Cn2c3ccccc3c3ccccc32)S(C)(=O)=O)c(C)c1 (configuration not stated)	23µM*	13µM*	?	5%	?	18µM*
FC(F)(F)c1ccc(N2CCN(c3ncnc4c3nnn4Cc3ccccc3Cl)CC2)cc1	i	i	3%	-1%	8%	20%
CCN(CCCNC(=O)c1cc2c(=O)[nH]c3ccc(C)cc3c2s1)Cc1ccccc1	i	i	.	.	.	.
Cc1ccc(Cl)cc1NC(=O)C1CCCN1S(=O)(=O)c1ccc(-c2ccc(=O)[nH]n2)s1 (configuration not stated)	?	i	?	4µM*	?	-22%
NC(=O)c1ccc(N2CCN(S(=O)(=O)c3ccccc3)CC2)c([N+](=O)[O-])c1	18µM*	9.2µM*	35%	-4%	-24%	-18%
Cc1ccccc1NS(=O)(=O)c1ccc(N2CCCC2=O)cc1	5.2µM*	2.6µM*	12µM*	3.7µM*	9.2µM*	12µM*
CCOC(=O)c1c(C)c(-c2ccccc2)n(CC(=O)Nc2cc(C)cc(C)c2)c1C	i	i	.	.	.	.
O=C1CCCC2=C1C1(CCCCC1)N=C(Nc1nc3ccccc3s1)N2	i	i	10µM*	15%	-3%	16%
COc1ccc2c(c1OC)OCC2C (configuration not stated)	?	15µM*	?	8%	8%	3%
COc1ccccc1N(CC(=O)Nc1cccnc1)S(=O)(=O)c1ccccc1	i	?	?	10%	17%	0%
CC1(C)COCN1S(=O)(=O)c1ccc(C(=O)Nc2nnc(-c3ccc(Cl)s3)o2)cc1	?	i	?	?	2.8µM*	?
CCOC(=O)CN1C(=O)S/C(=C/c2ccc(O)c([N+](=O)[O-])c2)C1=O	?	?	0%	0%	-25%	18µM*
O=C(Nc1ccccc1Cl)C1CCN(Cc2cnn(-c3ccccc3)c2-n2cccc2)CC1	18µM*	23µM*	?	13%	?	-25%
CCSc1nnc2c(n1)[nH]c1c(C)cccc12	?	16µM*	-2%	10%	?	?
Clc1nssc1=Nc1ccc(Br)cc1	i	?	?	?	?	16µM*
COCCNC(=O)C1CCCN(C(=O)c2sccc2C)CC1 (configuration not stated)	i	i	.	.	1%	29%
CCCCn1c(NC(=S)Nc2ccccc2)nc2ccccc21	?	?	?	16µM*	?	18µM*
SMILES	KB-3-1 tox	KB-V1 cytotox	MCF10A rerep	SW480 rereplic	HT1080 IDH1KD tx	HT1080-NT tox
CCN(C(=O)CSc1nc2ccccc2n1CC(=O)Nc1cccc(C#N)c1)c1ccccc1	i	i	.	.	.	.
COc1ccccc1C(=O)Nc1ccccc1OCc1cc(=O)n2cc(C)sc2n1	i	i	.	.	.	.
Cc1ccc(S(=O)(=O)N2CCCCC2CCNC(=O)C(=O)NCc2cccnc2)cc1 (configuration not stated)	8.2µM*	?	?	16µM*	?	?
CCCn1c(=N)n(CC(=O)c2ccc([N+](=O)[O-])cc2)c2ccccc21	?	?	15µM*	-3%	-17%	-17%
Cc1cccc(OCC(=O)OCc2cc(=O)n3nc(C4CCCCC4)sc3n2)c1	i	i	.	.	.	.
CCOc1ccc(-c2nc(N)ncc2Oc2ccc(OC)cc2)c(O)c1	i	?	?	-74%	?	23µM*
CCN1CCN(C(=S)c2ccc(Cl)c(Cl)c2)CC1	i	15µM*	2%	-1%	-1%	-1%
CC(C)Cn1c(SCC(N)=O)nnc1-c1cccc(S(=O)(=O)N2CCOCC2)c1	i	i	-3%	-6%	-2%	3%
CCc1ccc(NC2=CC(=O)C(=O)c3ccccc32)cc1	18µM*	16µM*	9.2µM*	7.3µM*	-3%	-3%
COc1ccc(CCNCC(O)COc2cccc(Br)c2)cc1 (configuration not stated)	i	i	?	?	?	?
C=C1C(=O)[C@@]23[C@H](O)C[C@@H]4C(C)(C)CC[C@H](O)[C@]4(C)[C@@H]2C[C@H](O)[C@@H]1[C@H]3O	?	?	6.5µM*	2.6µM*	?	-29%
Cn1c(=O)c2c(nc(NCc3ccco3)n2C/C=C/c2ccccc2)n(C)c1=O	i	3.3µM*	?	?	-25%	-29%
CCCCCOC(=O)CSc1ncnc2c1sc1nc(N3CCOCC3)c3c(c12)CCCC3	i	i	.	.	.	.
COc1cc(NC(=O)NCCn2nnc3cc(S(=O)(=O)N(C)C)ccc32)cc(OC)c1OC	i	?	.	.	.	.
Cc1ccc(C)c(N(C)C(=O)Cc2c(C(=O)O)[nH]c3ccc(Cl)cc23)c1	i	?	.	.	.	.
Cc1ccc(C)c(CN2CCCN(Cc3ccc(F)cc3)S2(=O)=O)c1	i	i	.	.	.	.
COc1cccc(NC(=O)C2CCN(Cc3cnn(-c4ccccc4)c3-n3cccc3)CC2)c1	?	?	?	?	-9%	-13%

Compound activity: PubChem BioAssay, National Center for Advancing Translational Sciences (NCATS)
